Values joined by “and” are separate entries in the source; they are usually repeats but may differ in a detail not shown here. Equal values may be shown once. The campaign covered roughly 2,100 compounds. About 670 (32%) were called active. Not shown: some 50% with an inconclusive outcome. The call rests on the fitted dose curve; in most records, active means well fitted inhibition curve with a large enough effect; inconclusive means small, poorly fitted or top-dose-only effect; inactive means no such curve, though single readings can be large or run the other way. The list shows a part of the results.
On the % scale 0 is the no-effect control and ±100 the full control effect; potency means the concentration at half of the fitted maximal effect.

The assay can be described thus: CMV-Luciferase Counterscreen for Inhibitors of ATXN expression. Further: nearly all actives have a fitted effect of over 55% in size. Particulars: HEK-293 CMV-luciferase reporter, luminescence, 24 h; series mostly up to 57.5 µM; activity change, negative = inhibition: at the top concentration. For orientation: A counterscreen serves to expose hits that act by an unwanted route or on another target.
As for `O=C(N/N=C/c1cc(Br)ccc1OC(=O)c1ccc(Br)cc1)c1ccncc1`, the Potency is 3.98 µM (active).

With `CC(C)(C)S(=O)(=O)/C(C#N)=N/Nc1ccc(Cl)cc1`, the Potency was 7.94 µM (active).

For the molecule `C[n+]1c2cc(N)ccc2cc2ccc(N)cc21`, the Potency was 8.91 µM (active) and 3.55 µM (active).

In the case of `COc1ccc(C(=O)c2sc(Nc3ccccc3)nc2N)cc1OC`, the “activity change, negative = inhibition” value was 129% (inactive).

Regarding `O=C(/C=C/c1ccc(Cl)cc1)Nc1ccc(CN2CCOCC2)cc1`, the Potency was 3.16 µM (active).

For the molecule `Cc1ccc(C(C[N+](=O)[O-])Sc2ccc(N)cc2)cc1` (stereo unspecified), the activity change, negative = inhibition was 52% [at 11.4 µM] (inactive).

In the case of `CCN(CC)S(=O)(=O)c1ccc(N/N=C/c2ccc(O)cc2O)nc1`, the Potency is 1.26 µM (active).

Regarding `NS(=O)(=O)c1ccc(N2N=C(c3ccccc3)CC2c2cccc(Br)c2)cc1` (stereo unspecified), the Potency is 17.8 µM (active).

For the molecule `CN(C)CCCN(C(=O)c1ccc(S(=O)(=O)N2CCCCCC2)cc1)c1nc2ccc(Br)cc2s1`, the activity change, negative = inhibition is -16.1% [at 11.4 µM] (inactive).

`CC1(C)c2[nH]c3ccccc3c2C[C@H]2C(=O)N(Cc3ccccc3F)C(=O)N21`: the Potency was 17.8 µM (active).

Consider `Cc1cc(OCC(=O)NC(C)c2ccccc2)ccc1[N+](=O)[O-]` (stereo unspecified), for which the activity change, negative = inhibition is -19.4% [at 11.4 µM] (inactive).

In the case of `O=C(CCC(=O)Nc1ccc(Br)cc1)N/N=C/c1ccccc1O`, the Potency is 1.26 µM (active).

As for `C=C(C)Cn1c(SCC(=O)N/N=C/c2c(O)ccc3ccccc23)nc2ccccc2c1=O`, the Potency is 22.4 µM (active).

On to `CC(C)C[C@H](N)c1cn([C@@H](CCCCN)C(=O)N2CCNCC2)nn1`, for which the activity change, negative = inhibition is -7.7% [at 11.4 µM] (inactive).

On to `O=C(Cc1ccccc1)N/N=C/c1cc(Br)cc(Br)c1O`, for which the Potency is 2.51 µM (active).

Take `O=C(CSc1n[nH]c(-c2ccccn2)n1)Nc1ccc(Cl)cc1`: the Potency is 0.794 µM (active).

Consider `COc1cc(/C=C/C(O)=C/C(=O)/C=C/c2ccc(O)cc2)ccc1O`, for which the activity change, negative = inhibition was -3.01% [at 11.4 µM] (inactive).

Consider `CC(C)(C)OC(=O)N1CCC(c2c(C(=O)NCC3CCN(C4CCCC4)C3)cnn2-c2cccc(Cl)c2)CC1` (stereo unspecified), for which the activity change, negative = inhibition is -22.1% [at 11.4 µM] (inactive).

As to `C=CCOc1ccc(CNc2ccc3[nH]c(=O)[nH]c3c2)cc1OC`, the “activity change, negative = inhibition” value was 24.3% (inactive).

With `FC(F)(F)c1ccc(N2CCN(c3cc(-c4ccccc4)nc4ncnn34)CC2)nc1`, the Potency is 1.58 µM (active).

As for `Cc1nc(SCC(=O)Nc2ccc(S(=O)(=O)N3CCOCC3)cc2)c2c(C)c(C)sc2n1`, the Potency was 2.82 µM (active).

For the molecule `Cc1ccc(C(NC(=O)C2CCN(Cc3ccc(Cl)c(Cl)c3)CC2)c2ccccn2)cc1` (stereo unspecified), the Potency was 28.2 µM (active).

Regarding `COc1cc(C(=O)NCc2ccncc2)cc(Br)c1OCc1ccccc1`, the Potency was 3.98 µM (active).

Turning to `O=C1c2cccc3c([N+](=O)[O-])ccc(c23)C(=O)N1c1ccc(Cl)cn1`, the Potency is 20 µM (active).

For the molecule `Cc1ccc(C)c(/C=C/C(=O)c2ccccc(=O)c2O)c1`, the “activity change, negative = inhibition” value is -25.3% (inactive).

As to `O=C(Nc1ccc(Oc2ccc(NC(=O)Nc3ccc([N+](=O)[O-])cc3)cc2)cc1)Nc1ccc([N+](=O)[O-])cc1`, the Potency is 2.82 µM (active).

As for `Cc1cc(N/N=C\c2ccc(Br)cc2)nc(-n2nc(C)cc2C)n1`, the “activity change, negative = inhibition” value was 1.75% (inactive).

On to `Cc1cc2c(N=O)c(NO)ccc2[nH]1`, for which the Potency is 10 µM (active).

As to `Cc1ccc(-c2cc(C(=O)NCCCN3CCOCC3)no2)cc1`, the Potency was 8.91 µM (active).

As for `CC(=O)N(C1=C(Cl)C(=O)c2ccccc2C1=O)C1CCCCC1`, the Potency was 12.6 µM (active).

As for `CC[C@@]1(O)C(=O)OCc2c1cc1n(c2=O)Cc2cc3c(CN(C)C)c(O)ccc3nc2-1`, the Potency was 11.2 µM (active).

Take `COc1ccccc1NCC(=O)N/N=C/c1c(O)ccc2ccccc12`: the Potency was 3.16 µM (active).

Turning to `Cc1c(N/N=C(\C#N)C(=O)c2ccccc2)c(=O)n(-c2ccccc2)n1C`, the Potency is 3.98 µM (active).

For the molecule `CCOC(=O)[C@H]1[C@H]2COc3ccc(OC)cc3[C@@H]2N2C(=O)c3cc(OC)c(OC)cc3NC(=O)[C@@]12C`, the activity change, negative = inhibition was 6.45% [at 11.4 µM] (inactive).

As to `COC(=O)c1ccc(C(=O)Nc2cc(Cl)ccc2Cl)cc1NC(=O)c1ccc(N(C)C)cc1`, the activity change, negative = inhibition was -1.02% [at 11.4 µM] (inactive).

`Cc1nc(C(F)(F)F)c(C(=O)N/N=C(\N)c2ccccn2)s1`: the Potency is 10 µM (active).

Regarding `COC(=O)c1cc(NC(=O)c2cc(-c3ccc(C(F)(F)F)cc3)oc2C(F)(F)F)ccc1N1CCOCC1`, the Potency was 22.4 µM (active).

As for `COc1ccc(CC(N)c2csc(NC(=O)c3cc(C(C)(C)C)nn3Cc3ccccc3)n2)cc1` (stereo unspecified), the activity change, negative = inhibition was -13.8% [at 11.4 µM] (inactive).

`COc1ccc(Cc2[nH]n3c(=O)cc(C(C)C)nc3c2-c2ccccc2)cc1`: the Potency is 8.91 µM (active).

In the case of `CCC(C)(C)c1ccc(Oc2ccc(N)cc2)cc1`, the Potency was 2 µM (active).

In the case of `COc1ccc(/C=N/NC(=O)c2cccc([N+](=O)[O-])c2)c2ccccc12`, the activity change, negative = inhibition was -1.17% [at 11.4 µM] (inactive).

In the case of `COc1ccccc1N(CC(=O)NCCSCc1ccc(C)cc1)S(=O)(=O)c1ccccc1`, the Potency is 22.4 µM (active).

Take `O=C(Nc1ccc(F)cc1)Nc1cc(OCC(F)(F)F)cc(OCC(F)(F)F)c1`: the Potency was 3.98 µM (active).

On to `CCCCC1C(=O)CC[C@H]2[C@@H]1CC(=O)[C@@H]2C/C=C\CCCC(=O)O` (stereo partly specified), for which the activity change, negative = inhibition was 4.23% [at 11.4 µM] (inactive).

With `CN(CC(=O)Nc1ccc(Cl)c(C(F)(F)F)c1)C(=O)c1cccnc1Sc1ccccc1`, the “activity change, negative = inhibition” value was -21.5% (inactive).

On to `CN(C)CCCNc1nc2cc(-c3ccc(F)cc3)sc2c(=O)n1C`, for which the “activity change, negative = inhibition” value was -18.5% (inactive).

Regarding `CCCCC(=O)N(C)c1c(CC)nc2c(OCc3ccc(Cl)cc3Cl)cccn12`, the Potency was 3.55 µM (active).

Turning to `CCN(CC)CCn1nc2c3c(cccc3c1=O)-c1ccccc1-2`, the Potency was 8.91 µM (active).

On to `O=C(CN1C(=O)c2ccccc2S1(=O)=O)N1CCc2ccccc21`, for which the Potency was 0.224 µM (active).

For the molecule `N=c1c2c(n(Cc3ccc(Cl)cc3)c3c1CCC3)CCC2`, the Potency is 0.708 µM (active).

With `O=C(c1ccoc1)N1CCN(c2cc(-c3ccccc3)nc3cc(-c4ccccc4)nn23)CC1`, the Potency is 10 µM (active).

As to `CCOc1ccc(OCC)c(NC(=O)Nc2ccc3c(c2)N(C)C(=O)CS3)c1`, the Potency was 22.4 µM (active).

On to `O=C(CCCOc1ccc(Cl)cc1Cl)N/N=C/c1ccccc1O`, for which the Potency was 2.51 µM (active).

For `O=[N+]([O-])c1ccc(NC(c2ccccc2)c2ccc3cccnc3c2O)cc1` (stereo unspecified), the Potency is 2.51 µM (active).

Regarding `COC(=O)c1c(NC(=O)c2ccc([N+](=O)[O-])o2)sc2c1CCN(C(C)C)C2`, the Potency was 15.8 µM (active).

For the molecule `CN1CCN(CCNC(=O)c2ccc3nc(-c4ccc(F)cc4)c(-c4ccc(F)cc4)nc3c2)CC1`, the “activity change, negative = inhibition” value was -29.4% (inactive).

For the molecule `O=C(COc1ccccc1)NCC(=O)N/N=C/c1ccc(O)cc1O`, the Potency is 14.1 µM (active).

For the molecule `Cc1ccc(C)c(S(=O)(=O)N2CCN(c3ncnc4sccc34)CC2)c1`, the Potency was 1.41 µM (active).

For `Cc1ccc(-c2cc(C(=O)N/N=C/c3ccccc3O)n[nH]2)o1`, the Potency was 15.8 µM (active).

`OC[C@@H]1CN(Cc2ccc(-c3ccccc3)cc2)C[C@H](n2cnc3c(NC4CCC4)ncnc32)O1`: the Potency is 10 µM (active).

Turning to `CCCCN(C=O)c1c(CC)nc2ccc(C(=O)Nc3cc(-c4ccccc4)ccc3OC)cn12`, the Potency was 22.4 µM (active).

With `CCCCNCCCOc1cccc(Cl)c1Cl`, the “activity change, negative = inhibition” value is -18.4% (inactive).

`Oc1ccc(N2CCN(c3ccnc4cc(Cl)ccc34)CC2)cc1`: the Potency was 11.2 µM (active).

`Cc1nc(SC2CC(=O)N(c3ccccc3)C2=O)n[nH]1` (stereo unspecified): the “activity change, negative = inhibition” value is -2.55% (inactive).

As to `CC(NC(=O)Nc1cccc([N+](=O)[O-])c1)(C(F)(F)F)C(F)(F)F`, the Potency was 17.8 µM (active).

In the case of `O=C(N/N=C/c1c(O)ccc2ccccc12)c1ccc(CO)nc1`, the Potency is 8.91 µM (active).

For the molecule `c1nc(CCO[C@H]2CCCCO2)cc2cc3c(cc12)OCO3`, the Potency was 3.16 µM (active).

As for `COc1cccc(C(=O)Nc2nc(-c3ccc(S(=O)(=O)N4CCOCC4)cc3)cs2)c1`, the Potency was 2.82 µM (active).

For `O=C(Nc1cnn(C23CC4CC(CC(C4)C2)C3)c1)c1cnn2c(C(F)(F)F)cc(-c3ccco3)nc12`, the Potency is 15.8 µM (active).

Turning to `Cc1ccc(NC(=O)/C=C/c2ccc(S(=O)(=O)N3CCOCC3)cc2)cc1S(=O)(=O)N(C)C`, the Potency is 2.51 µM (active).

In the case of `CCCC(=O)NC(c1ccc(OC)c(OC)c1)c1cc(Cl)c2cccnc2c1O` (stereo unspecified), the Potency is 4.47 µM (active).

Take `CC1(C)Cc2c(ccc3ccccc23)C2=C(C(=O)N3CCCC3)C(=O)C(=O)N21`: the “activity change, negative = inhibition” value was -5.36% (inactive).

Regarding `CC(=O)c1ccc(NC(=O)COC(=O)c2c3c(nc4ccccc24)/C(=C\c2cccs2)CCC3)cc1`, the Potency was 17.8 µM (active).

On to `O=C(c1ccco1)N1CCCC(c2nc(-c3ccc(S(=O)(=O)NCc4ccccc4)cc3)no2)C1` (stereo unspecified), for which the Potency was 11.2 µM (active).

Turning to `Cc1ccc(NC(=O)CCC(=O)c2cc(C)sc2C)nc1`, the “activity change, negative = inhibition” value was 301% (inactive).

Take `C=CCc1cccc(/C=N/NC(=O)CCC(=O)Nc2ccc(C)cc2)c1O`: the Potency was 8.91 µM (active).

Take `Cc1ccc(C(=O)N(C)CC(=O)Nc2ccc(Cl)c(C(F)(F)F)c2)cc1S(=O)(=O)N1CCCCC1`: the Potency is 25.1 µM (active).

As for `CCc1ccc(N2CC(C(=O)N/N=C/c3cc([N+](=O)[O-])ccc3O)CC2=O)cc1` (stereo unspecified), the Potency was 10 µM (active).

On to `CN[C@H]1C[C@H]2c3[nH]c4ccc(-c5ccc(OC)cc5)cc4c3CCN2C(=O)[C@H]1[C@H](C)O`, for which the Potency was 3.55 µM (active).

Regarding `C[C@@H]1C[C@@H]2O[C@H]2/C=C\C=C\C(=O)Cc2c(Cl)c(O)cc(O)c2C(=O)O1`, the activity change, negative = inhibition was 25.3% [at 11.4 µM] (inactive).

`CN(C)CCCNc1nc2cc(-c3cccc(Cl)c3)sc2c(=O)n1C`: the “activity change, negative = inhibition” value was -10.1% (inactive).

`CCOC(=O)c1c(NC(=O)COC(=O)c2ccccc2NC)sc(C(=O)N(C)C)c1C`: the activity change, negative = inhibition was -21.4% [at 11.4 µM] (inactive).

For the molecule `COc1cccc(-c2cc3nc(-c4ccccc4)cc(N4CCN(C(=O)c5ccoc5)CC4)n3n2)c1`, the Potency is 3.16 µM (active).

For `COc1cccc(C=NNC(=O)c2ccncc2)c1O`, the Potency is 15.8 µM (active).

Take `CC[C@@H]1C(c2cccc(Cl)c2)=NN(c2ccc(Br)cc2)[C@H]1C(=O)N1CCOC1=O`: the “activity change, negative = inhibition” value is 3.07% (inactive).

On to `O=C(Nc1ccc(NC(=O)c2cccs2)cc1)c1ccc2c(c1)OCO2`, for which the activity change, negative = inhibition was -7.86% [at 11.4 µM] (inactive).

For the molecule `Cc1ccc(N=Nc2ccc(O)c3ncccc23)cc1`, the Potency was 3.55 µM (active).

Regarding `CCN(Cc1ccccc1)S(=O)(=O)c1ccc(C(=O)Nc2nnc(C3CC3)o2)cc1`, the Potency is 2.24 µM (active).

Regarding `Cc1cccc(OCCCC(=O)Nc2nccs2)c1`, the activity change, negative = inhibition is 249% [at 11.4 µM] (inactive).

As to `CC(C)(C)c1ccc(C(=O)N2CCCCCC2=O)cc1`, the Potency was 5.01 µM (active).

On to `Cc1cc(C)c2nc(N(CCCN(C)C)C(=O)c3ccc4c(c3)OCCO4)sc2c1`, for which the Potency is 28.2 µM (active).
